Sampled rows, rich in hits. Any-hit rate of the full collection: about 4.7%.
TRHR agonist – qHTS for Small Molecule Agonists and Allosteric Enhancers of Human TRH Receptor: Primary Screen for Agonists; Thyrotropin-releasing hormone receptor (Homo sapiens), P34981; TRHR cells, calcium flux fluo-8, FDSS agonist mode; activation, % at 2 µM; 360,000 tested, 0.18% active; AID 493084, 2011; further: 0% is about no effect
Target sequence (P34981 whole entry, looked up): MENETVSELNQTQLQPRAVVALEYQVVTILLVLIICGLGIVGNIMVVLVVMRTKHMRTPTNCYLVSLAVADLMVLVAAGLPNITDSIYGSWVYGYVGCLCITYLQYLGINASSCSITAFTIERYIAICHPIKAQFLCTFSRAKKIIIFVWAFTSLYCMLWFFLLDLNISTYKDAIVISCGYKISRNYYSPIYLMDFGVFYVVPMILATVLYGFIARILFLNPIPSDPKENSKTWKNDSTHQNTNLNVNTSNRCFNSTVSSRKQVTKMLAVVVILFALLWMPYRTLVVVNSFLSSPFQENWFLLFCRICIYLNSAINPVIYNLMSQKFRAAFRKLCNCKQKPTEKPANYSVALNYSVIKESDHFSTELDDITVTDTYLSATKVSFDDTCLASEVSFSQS
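In this calcium-flux screen, cells bearing human TRHR are dye-loaded with fluo-8, baselined for 10 cycles, then exposed to library compounds; positive kinetic calcium responses during the agonist phase mark hits, with TRH as control.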
D1 agonist – Allosteric Agonists of the Human D1 Dopamine Receptor: qHTS | D(1A) dopamine receptor (Homo sapiens), P21728 | HEK293 T-REx D1 cells, calcium flux, agonist mode | activation, % at 2 µM | 360,000 tested, 1% active | AID 504660, 2011; further: 0% is about no effect
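Inducible HEK293 T-REx D1 cells, force-coupled to calcium signalling, were plated at 4000 cells/well with tetracycline and held overnight at 30 C. After no-wash calcium dye loading, compound-evoked calcium rise over 180 s flagged agonists.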
TRHR PAM – qHTS for Small Molecule Agonists and Allosteric Enhancers of Human TRH Receptor: Primary Screen for Enhancers. Thyrotropin-releasing hormone receptor (Homo sapiens), P34981. TRHR cells, fluo-8 calcium fluorescence, EC20 TRH enhancement. enhancement, % at 2 µM. 360,000 tested, 0.66% active. AID 493056, 2011; in the data active means enhancement above about 30%; further: 0% is about no effect
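TRHR-expressing cells loaded with fluo-8 calcium dye were read kinetically (ex 480/em 530) during compound addition, then stimulated with an EC20 of TRH (10 nM final). Enhancement of the Gq-mediated intracellular calcium response was scored.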
D1 antag – Antagonist of Human D 1 Dopamine Receptor: qHTS; D(1A) dopamine receptor (Homo sapiens), P21728; HEK293 TREx D1 cells, calcium flux, dopamine EC80; hits give low values; AID 504652, 2011; activity change, negative = inhibition, % at 10 µM; 360,000 tested, 3.2% active; in the data active means activity change below about -30%; further: on the % scale 0 is the no-effect control and ±100 the full control effect
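Allosteric or orthosteric antagonism assessed as attenuation of the calcium response to EC80 dopamine, added 180 s after compound, in induced HEK293 Trex D1 cells loaded with no-wash calcium dye.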
D1 potentiator – Potentiators of Human D1 Dopamine Receptor: qHTS | D(1A) dopamine receptor (Homo sapiens), P21728 | HEK293 TREx D1 cells, calcium flux, dopamine EC20 potentiation | potentiation, % at 10 µM | 360,000 tested, 0.036% active | AID 504651, 2011; in the data active means potentiation above about 30%; further: 0% is about no effect
* hit, by the source's call; ! = not active in a repeat. Unless noted, no stated cut-off is given here; in the data, active means activation above about 30%; inactive means the rest.

SMILES	TRHR agonist	D1 agonist	TRHR PAM	D1 antag	D1 potentiator
Cc1ccc(/C=c2\sc3n(c2=O)CN(c2ccc(Br)cc2)CN=3)o1	0.5	-0.2	-8.8	-38.9*	-11.3
Cc1ccc(N(Cc2cccs2)C(=O)c2ccc(Br)o2)cc1	0.2	7.6	-10.6	-19.0	-1.8
CCN1C(=O)/C(=C/c2ccc(N3CCCC3)cc2)NC1=S	110.6*	241.7*	17.8	-52.5*	10.5
CCOc1ccc(CCNC(=O)COC(=O)c2ccc(S(=O)(=O)N3CCCC3)cc2)cc1OCC	0.1	3.9	1.0	-37.5*	-3.5
Cc1c(C(=O)Nc2ccc(F)c(C(F)(F)F)c2)sc2nc(-c3ccccc3)cn12	1.0	7.6	5.7	13.5	-3.0
CC(C)(O)C#Cc1ccc(CN2CCN(Cc3ccccc3)C(CCO)C2)s1 (configuration not stated)	-1.6	7.3	0.3	-12.0	-1.1
CCOC(=O)c1cccc(NC(=O)N2Cc3ccccc3Oc3ncccc32)c1	2.5	0.6	1.5	19.6	-1.6
COc1ccc(CCNC(=O)Cc2ccc([N+](=O)[O-])cc2)cc1OC	-0.1	1.6	13.7	12.3	-2.1
COc1ccc(CNC(=O)CN(c2ccccc2)S(=O)(=O)N(C)C)cc1	-0.4	1.1	-16.8	-32.2*!	-3.7
Cc1cc(C)c2cc3c(N)c(C(=O)N4CCc5ccccc5C4)sc3nc2c1	0.3	2.2	11.3	9.1	-5.4
Cc1ccc(-c2cc(Cc3ccc(F)cc3)c(=O)[nH]n2)cc1	-0.4	-0.2	1.1	-47.3*	-10.9
Cc1ccc(Cl)cc1Nc1nn2c(=O)c3ccc(C(=O)NCc4ccc(F)cc4)cc3nc2s1	-1.2	1.6	-0.5	-33.4*	-4.3
CCS(=O)(=O)c1ncc(Cl)c(C(=O)Nc2ccccc2)n1	2.5	4.6	-21.2	-30.3*	-2.9
CC(Sc1nnc2ccc3ccccc3n12)C(=O)Nc1ccc(Cl)cc1 (configuration not stated)	0.4	0.4	0.3	4.8	-0.7
COc1ccc(OC)c(NC(=O)CN(c2ccc(C)cc2)S(=O)(=O)c2c(C)n[nH]c2C)c1	-0.6	2.2	1.7	13.5	-0.9
CCS(=O)(=O)c1nc(S(=O)(=O)c2ccc(C)cc2)c(NCCN2CCOCC2)s1	0.0	1.6	11.1	-0.9	5.5
Cc1onc(-c2ccccc2)c1C(=O)N1CCN(C(=O)c2ccco2)CC1	-0.1	1.0	30.1*	-16.4	3.0
CCOc1ccc(N(CC(=O)Nc2cccc(F)c2)S(=O)(=O)c2c(C)noc2C)cc1	0.7	4.6	6.9	-34.3*	-4.1
CCOC(=O)N1CCN(C(=O)c2c[nH]c3ccc(S(=O)(=O)N(C)c4ccc(F)cc4)cc3c2=O)CC1	-0.1	-0.7	0.1	1.0	-4.5
O=c1c2sc3ccccc3c2n(Cc2cccc(Cl)c2)c(=O)n1Cc1ccccc1	3.2	3.7	-3.3	-0.1	0.7
CCOC(=O)c1sc(NC(=O)c2c(C)nn(Cc3ccccc3)c2C)cc1C	0.0	3.1	-3.6	-45.0*	-18.7
CCc1ccc(N(CC(=O)NC2CC2)S(=O)(=O)c2ccc(C)cc2)cc1	-0.2	0.6	-5.7	-42.7*	-6.5
O=C(NCc1ccccc1)NC1CC2CCC(C1)N2Cc1ccco1 (configuration not stated)	1.2	5.6	-0.8	-5.5	-4.6
CCCSC(=S)c1c(C)[nH]n(-c2ccccc2)c1=O	0.3	35.2*	0.4	-11.4	-1.8
COc1ccc(C(=O)C2CCN(CC(=O)Nc3ccc(OC)cc3OC)CC2)cc1	0.1	0.2	0.5	-16.7	-1.9
O=C(CCN1C(=O)C2C3C=CC(C3)C2C1=O)Nc1nccs1 (configuration not stated)	0.2	0.2	-24.8	-63.8*	-15.2
O=C1CC(NNC(=O)c2ccc(Br)cc2)C(=O)N1 (configuration not stated)	0.7	3.4	-4.9	-19.3	-3.7
N#CC1=C(S)N(c2ccccc2)C(c2ccc(-c3ccc(Cl)c(Cl)c3)o2)NC1=O (configuration not stated)	2.0	62.5*	1.1	-16.7	-1.1
O=C(N/N=C/c1sc(N2CCOCC2)nc1-c1ccccc1)c1ccccc1Cl	0.9	0.3	0.1	7.0	1.7

Assay outcomes as filed in PubChem.
